Results on 17 compounds are retold here after PubChem BioAssay.

Several values for one entry are separate records, joined by “and”; a condition that tells them apart may be missing. Identical values can stand only once. Activity calls are given as the source filed them. How the calls were made is not given here.

System in one assay: not listed separately
The assay can be described thus: EMT-state selective cytotoxicity in co-culture – imaging, PC-3E GFP, TEM4-18 mCherry, primary screen (AID 1345086).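 Further: cells exposed to compound for 72 h before imaging.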 The settings on record: PC-3E GFP / TEM4-18 mCherry co-culture, imaging cell counts; measured here: mesenchymal TEM4-18 mCherry cell survival; at 1 µM.
Regarding `NCCc1c[nH]c2ccc(O)cc12`, the normalised cell number was found to be 0.96. Same read-out and setting: next, `C[C@]12[C@H](O)CC3C(CC[C@@H]4C[C@@H](O)CC[C@]34C)[C@@]1(O)CC[C@@H]2C1=CC(=O)OC1` (some centres undefined): 0.2.

With `COc1cc2c(cc1OC)[C@@]13CCN4CC5=CCOC6CC(=O)N2C1[C@H]6[C@H]5C[C@H]43` (some centres undefined), the normalised cell number was 1.02 and 1.23.

For `CCC(C)C1C(=O)OC(C(C)C)C(=O)N(C)C(C(C)C)C(=O)OC(C(C)C)C(=O)N(C)C(C(C)C)C(=O)OC(C(C)C)C(=O)N1C` (centres undefined), the normalised cell number was 1 and 0.58. On the same count and under the same terms, as for `COc1cc([C@@H]2c3cc4c(cc3[C@H](OC(C)=O)C3COC(=O)[C@H]32)OCO4)cc(OC)c1OC` (some centres undefined), the figure is 0.2; as for `CCC(C)[C@H]1O[C@]2(C=C[C@@H]1C)C[C@@H]1C[C@@H](C/C=C(\C)[C@@H](OC3C[C@H](OC)C(O[C@H]4C[C@H](OC)[C@@H](O)[C@H](C)O4)[C@H](C)O3)[C@@H](C)/C=C/C=C3\COC4[C@H](O)C(C)=C[C@@H](C(=O)O1)[C@]34O)O2` (some centres undefined), 0.6; as for `COc1cc(O)c2c(=O)oc3cc(O)cc(C)c3c2c1`, 1.07. Same read-out and setting: as for `C=CCSSCC=C`, the figure is 0.95. On to `C/C=C(\C)C(=O)O[C@H]1C[C@@H](OC(C)=O)[C@@]2(C(=O)OC)CO[C@@H]3C2[C@]12CO[C@](O)(C(=O)OC)[C@H]2[C@](C)(C12O[C@@]1(C)[C@H]1C[C@H]2OC2OC=C[C@@]21O)[C@@H]3O` (some centres undefined), for which the normalised cell number was 1.08.

The subject of another assay is Aerobactin synthetase IucA (Klebsiella pneumoniae hvKP1). Briefly: IucA enzyme inhibition, primary screen, biochemical, Spectrum library (AID 1346200).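 Further: 100% = wells without compound and 0% = wells lacking enzyme.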 The following applies: malachite green pyrophosphate, A620, at 8 µM, stronger effect = lower value.
`CN(CCC(N)CC(=O)N[C@H]1C=CC(n2ccc(N)nc2=O)O[C@@H]1C(=O)O)C(=N)N` (some centres undefined): the activity remaining is 109% (inactive).

For `COc1cc2c(cc1OC)[C@@H]1C(=O)c3ccc4c(c3O[C@@H]1CO2)CC(C(C)C)O4` (some centres undefined), the activity remaining was 114% (inactive). The same measure, in the same setting: as for `C[N+]1(C)CCc2cc3c(cc2[C@H]1C1OC(=O)c2c1ccc1c2OCO1)OCO3` (some centres undefined), the figure is 129% (inactive). On to `CC(=O)OC1CC[C@@]2(C)C(CCC3C2CC[C@]2(C)C(C4=CC(=O)OC4)C(OC(C)=O)CC32O)C1` (some centres undefined), for which the activity remaining was 109% (inactive). Still for that read-out and setting: as for `CC1OC(=O)[C@@H](C(C)C)NC(=O)C(C(C)C)OC(=O)[C@H](C(C)C)NC(=O)C(C)OC(=O)[C@@H](C(C)C)NC(=O)C(C(C)C)OC(=O)[C@H](C(C)C)NC(=O)C(C)OC(=O)[C@@H](C(C)C)NC(=O)C(C(C)C)OC(=O)[C@H](C(C)C)NC1=O` (some centres undefined), the figure is 122% (inactive). The same measure, in the same setting: as for `CC(=O)O[C@H]1C(=O)[C@@]2(C)C([C@H](OC(=O)c3ccccc3)[C@]3(O)C[C@H](O)C(C)=C1C3(C)C)[C@]1(OC(C)=O)CO[C@@H]1C[C@@H]2O` (some centres undefined), the figure is 96.8% (inactive); as for `C[C@@H]1CC[C@@]2(OC1)OC1C(O)C3C4CC[C@H]5C[C@H](O[C@@H]6O[C@H](CO)[C@H](O[C@@H]7O[C@H](CO)[C@@H](O)[C@H](O[C@@H]8OC[C@@H](O)[C@H](O)[C@H]8O)[C@H]7O[C@@H]7O[C@H](CO)[C@H](O)[C@H](O[C@@H]8O[C@H](CO)[C@@H](O)[C@H](O)[C@H]8O)[C@H]7O)[C@H](O)[C@H]6O)[C@H](O)C[C@]5(C)C4CC[C@]3(C)C1[C@@H]2C` (some centres undefined), 111% (inactive); as for `C[C@]12CCC3C(CC[C@H]4C[C@@H](O)CC[C@]34C)C1CCC2=O` (some centres undefined), 102% (inactive). Same read-out and setting: next, `COc1cc2c(cc1OC)[C@@]13CCN4CC5=CCOC6CC(=O)N2C1[C@H]6[C@H]5C[C@H]43` (some centres undefined): 105% (inactive); `C=CCSSCC=C`: 94.6% (inactive).
